Screening results deposited in PubChem by National Center for Advancing Translational Sciences (NCATS).
In the library only some 7.3% were active in any assay of this set; here they are far more common.
ELG1 genotoxic = genotoxicity induction in ELG1-luciferase HEK293T cells. HEK293T ELG1-luciferase reporter, luminescence, 16 h. Potency, µM (highest dose often 46 µM), for the others: at the top dose activity change, positive = activation, usual class: activators. hit rate 1.3% among 330,000. AID 504466; also: % of control where 0% means no effect; nearly all actives have a fitted effect of over 60% in size
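Screening used a luciferase reporter fused to human ELG1 in HEK293T cells. Luminescence was read on a CCD plate imager after 16 hr exposure and 30 min ONE-Glo incubation.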
FLuc counter = counter-screen for miR-21 project: firefly luciferase inhibitors or activators | purified FLuc, Km substrates, luminescence inhibition | AID 588342 | Potency, µM (top dose mostly 57.5 µM), for the others: at the highest dose activity change, negative = inhibition, most hits filed as inhibitors | hit rate 6.9% among 360,000 | P08659;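 also: plate controls were vehicle for no effect and reference inhibitor for full effect; nearly all actives have a fitted effect of over 55% in size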
Target sequence (P08659 whole entry, looked up): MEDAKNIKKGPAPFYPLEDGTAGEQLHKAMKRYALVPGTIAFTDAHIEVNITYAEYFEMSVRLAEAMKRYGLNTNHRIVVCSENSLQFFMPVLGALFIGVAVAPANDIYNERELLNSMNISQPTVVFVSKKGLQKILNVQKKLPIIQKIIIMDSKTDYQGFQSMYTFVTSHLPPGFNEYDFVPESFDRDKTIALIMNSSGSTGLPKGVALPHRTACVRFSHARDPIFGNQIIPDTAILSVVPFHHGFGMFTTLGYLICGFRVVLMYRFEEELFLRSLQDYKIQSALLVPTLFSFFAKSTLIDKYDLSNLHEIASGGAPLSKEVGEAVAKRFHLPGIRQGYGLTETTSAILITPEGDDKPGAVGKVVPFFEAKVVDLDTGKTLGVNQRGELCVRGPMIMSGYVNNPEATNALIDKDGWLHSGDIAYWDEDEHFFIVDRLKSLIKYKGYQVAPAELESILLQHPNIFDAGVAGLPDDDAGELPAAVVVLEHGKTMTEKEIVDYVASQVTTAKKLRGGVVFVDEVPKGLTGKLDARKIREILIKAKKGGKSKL
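Biochemical qHTS of compounds, final roughly 60 µM downward over six points, against 10 nM purified firefly luciferase using Km concentrations of substrates (10 uM D-luciferin, 10 uM ATP) in Tris acetate pH 7.5 buffer; luminescence output.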
SMN2 splice enh = SMN2 splice variant enhancement; HEK293 SMN2-luciferase splicing reporter, luminescence, 30-36 h; Potency, µM (doses to about 46.1 µM), for inactives: at the highest dose activity change, positive = activation, usual class: activators; hit rate 2.8% among 210,000; also: % of control where 0% means no effect; nearly all actives have a fitted effect of over 55% in size
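qHTS luciferase splicing reporter: luminescence rises when SMN2 exon 7 is included in transfected HEK293 cells. Compound exposure lasted 30-36 h at 37C, with 4.5 mM final sodium butyrate as control, followed by a ONE-Glo read.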
Rab9 promoter act = activates the Rab9 promoter | Potency, µM (top dose mostly 9.22 µM), for inactives: at the top dose activation, negative = inhibition, most hits filed as activators | hit rate 2.8% among 320,000 | Huh7 Rab9 promoter-luciferase reporter, luminescence, 24 h; also: % of control where 0% means no effect; nearly all actives have a fitted effect of over 60% in size
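Luciferase signal after 10 min detection reagent at ambient indicates Rab9 promoter upregulation; stably transfected Huh7 cells were treated 24 h with compound in DMSO at 37 °C, 5% CO2.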
NPC1 promoter act = activators of NPC1 promoter; Huh7 NPC1 promoter luciferase reporter, 24 h; hit rate 2.4% among 320,000; Potency, µM (series often up to 9.22 µM), without a hit: at the top dose activation, hits mostly activators; also: % of control where 0% means no effect; nearly all actives have a fitted effect of over 60% in size
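Stable NPC1-promoter luciferase Huh7 line; cpd (DMSO) 24 h, 37 °C, 5% CO2; Amplite luciferase reagent 10 min RT; luminescence readout. qHTS format.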
KinaseGlo FLuc = blocks Kinase-Glo luciferase, a counter-screen artifact. Q27757. Kinase-Glo luciferase, ATP luminescence, 8 min. Potency, µM (series often up to 38.3 µM), inactives show at the top dose activity change, negative = inhibition, most hits filed as inhibitors. hit rate 0.28% among 200,000; also: % is scaled to controls: 0 for no effect and ±100 for the full control effect; nearly all actives have a fitted effect of over 60% in size
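Compound is pinned into ATP-containing buffer (10 uM ATP, imidazole pH 7.2, 7 mM MgCl2). Kinase-Glo luciferase reagent is then added. Light output is recorded following an 8-min room-temperature incubation.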
* marks the source's active call; other numbers are inactive results; ? = inconclusive; . = not tested or not shown; [ ] = dose if it differs, or a comment. Calls follow the shape of the dose curve; as a rule, active = well fitted curve in the direction sought with a large enough effect; inconclusive = small, poorly fitted or top-dose-only effect, or another doubt; inactive = no such curve, though single readings can be large; an effect the other way counts as inactive or inconclusive. Potency is read from the fitted curve at half-maximal effect.

SMILES	ELG1 genotoxic	FLuc counter	SMN2 splice enh	Rab9 promoter act	NPC1 promoter act	KinaseGlo FLuc
C=C[C@@H]1CN2CC[C@H]1CC2[C@H](O)c1ccnc2ccccc12 (some centres undefined)	.	.	-7%[9.22 µM]	.	.	2%[7.66 µM]
CCCOC(=O)c1cc2c(cn1)[nH]c1ccccc12	.	.	28µM*	.	.	.
O=C(Cc1ccccc1)OCC(=O)c1ccc(F)cc1	2%	.	.	.	.	.
COC(=O)c1ccc(-n2c(C)nc3ccccc3c2=O)cc1	0%	2%	-9%	-6%	2%	-3%
O=Cc1cn(CCCOc2ccccc2)c2ccccc12	-9%	-19%	-61%	?	?	1%
COC(=O)c1ccc(-c2nc(-c3ccc(Br)o3)no2)cc1	?	1.7µM*	12%	4µM*	3.2µM*	-12%
CC(C)c1ccc(N=Nc2c(O)[nH]c(=O)[nH]c2=O)cc1	?	2.4µM*	.	?	?	.
Cc1ccc(C(=O)COC(=O)Cc2ccccc2)cc1	?	0.95µM*	.	0%	2%	.
C[C@H]1CC[C@@]2(NC1)O[C@@H]1C[C@@H]3[C@@H]4CC=C5C[C@@H](O)CC[C@]5(C)[C@@H]4CC[C@]3(C)[C@H]1[C@@H]2C	.	.	-3%[9.22 µM]	.	.	-3%[7.66 µM]
COc1ccc(C(CC(=O)N2CCC3(CC2)OCCO3)NS(=O)(=O)c2ccc(F)cc2)cc1 (centres undefined)	-3%	-1%	-5%	3.5µM*	-6%	-4%
COc1ccc(C(=O)Nc2cc(Cl)ccc2C(=O)O)cc1	6%	15µM*	.	16%	13%	.
C/C(=N\NC(=S)Nc1ccccc1)c1c(O)n(C)c(=O)n(C)c1=O	7%	12µM*	28%	-2%	6%	0%
CCOc1ccc2nc(N=Nc3c(O)[nH]c(=S)[nH]c3=O)sc2c1	-6%	19µM*	3%	-1%	-4%	-8%
O=c1[nH]c(=S)[nH]c(O)c1N=Nc1ccc(SC(F)F)cc1	6.5µM*	1.2µM*	.	3.2µM*	3.2µM*	.
COc1cc(/C=C(/C)[N+](=O)[O-])ccc1OCc1ccccc1Cl	-16%	13µM*	-103%	-52%	-8%	1%
CCCc1cc(N2CCN(c3ccc(OC)cc3)CC2)n2cnnc2n1	.	2%	-73%	.	.	.
CCN(CC)C(=O)Oc1ccc2cc(Br)ccc2c1	?	21µM*	2%	22%	8%	-2%
Cc1nc(Cl)sc1C(=O)Nc1ccc2ccccc2c1	?	7.6µM*	13µM*	?	14%	-2%
Cc1ccc2c(c1N)C(=O)c1ccccc1C2=O	?	4.3µM*	?	?	3.2µM*	.
O=C(O)[C@H]1C2c3ccccc3C(c3ccccc32)[C@@H]1C(=O)NCC1CC1	.	.	-3%[9.22 µM]	.	.	-2%[7.66 µM]
O=C(C1CCCN(c2nnc(-n3cccc3)s2)C1)N1CCC2(CC1)OCCO2 (centres undefined)	1%	-8%	18%	-1%	-1%	2%
CN1C(=O)C(=Cc2ccc(N3CCCCCC3)cc2)C(=O)N(C)C1=O	0%	19µM*	.	0%	-3%	.
C[C@@](Br)(C(=O)O)[C@H](Br)C(=O)O	.	.	-12%[9.22 µM]	.	.	-3%[7.66 µM]
CCCCC[CH2][Hg][S]C1=C2N=CNC2NC(N)=N1 (centres undefined)	.	.	-48%[9.22 µM]	.	.	-5%[7.66 µM]
CCn1c(C(=O)N2CCC(C(=O)N3CCC4(CC3)OCCO4)CC2)cc2sccc21	2%	6%	-12%	-11%	2%	-3%
SMILES	ELG1 genotoxic	FLuc counter	SMN2 splice enh	Rab9 promoter act	NPC1 promoter act	KinaseGlo FLuc
CCC(=O)Nc1ccc(C(=O)OCc2ccccc2Cl)cc1	15%	19µM*	-14%	?	?	-1%
O=C(O)CN1CCN(CC(=O)O)CC(=O)[O][Hg][O]C(=O)C1	.	.	5%[9.22 µM]	.	.	-20%[7.66 µM]
O=C(O)C(Cl)(Cl)Br	.	.	-4%	.	.	.
C[C@H](CN(C)C)C(C#N)(c1ccccc1)c1ccccc1	.	.	-7%[9.22 µM]	.	.	-1%[7.66 µM]
Cc1nc2ccc(NC(=O)C3COc4ccccc4O3)cc2s1 (centres undefined)	?	12µM*	.	?	?	.
Cc1ccc(C(=O)Nc2nc3ccccc3[nH]2)cc1	?	0.095µM*	.	0.63µM*	0.56µM*	.
O=C1NC(=O)N(Cc2ccc(F)cc2)C(=O)/C1=C\c1ccc(N2CCCC2)cc1	11%	?	.	2%	-4%	.
CN(C)c1ccc(/C=C/c2cc[n+](C)c3ccccc23)cc1	8%	?	-100%	-30%[1.84 µM]	-38%	13µM*
CN(C)C(=O)Nc1ccc(Cl)cc1	.	.	-6%	.	.	.
COc1ccc(NC(=O)O/N=C/c2ccccc2)cc1	?	9.5µM*	.	?	3.5µM*	.
CC(Cl)CCl (centres undefined)	.	.	9%	.	.	.
NCCc1ccc(S(=O)(=O)O)cc1[N+](=O)[O-]	.	.	-4%[9.22 µM]	.	.	-1%[7.66 µM]
COc1ccc(-c2nc3ccccc3c(=O)o2)cc1	?	1.2µM*	11µM*	?	?	?
CC(Oc1ccc(Br)cc1)C(=O)N(Cc1nc(-c2ccccc2)no1)C(C)C (centres undefined)	.	-12%	-43%	.	.	.
CC(=O)[O-].CC(=O)[O-].O.O.[Cd+2]	.	.	-51%	.	.	.
CCOc1ccc2nc(N3CCC(C(=O)N4CCC5(CC4)OCCO5)CC3)sc2c1	1%	15µM*	.	?	?	-2%
CC(=O)OC(CC(=O)O)C[N+](C)(C)C (centres undefined)	-6%	5%	13µM*	-7%	-2%	-3%
O=C1NC(=O)N(c2ccccc2F)C(=O)/C1=C/c1ccc(Sc2nc3ccccc3[nH]2)o1	1%	?	3%[1.84 µM]	-5%	1%	-28%
CNC(=O)[C@@H]1C[C@H]1[C@@H](NP(=O)(c1ccccc1)c1ccccc1)c1ccccc1	.	.	13µM*	.	.	0%
O=C(O)c1cccc(N=Nc2c(O)[nH]c(=O)[nH]c2=O)c1	-2%	15µM*	.	27%	-4%	.
Cc1ccc2nc(N3CCC(C(=O)N4CCC5(CC4)OCCO5)CC3)sc2c1	0%	12µM*	.	?	?	-2%
O=C1NC(=S)N(Cc2ccco2)C(=O)/C1=C\c1cccs1	0%	17µM*	-18%	-8%	-4%	5%
O=C(c1ccc(CNS(=O)(=O)c2ccccc2)cc1)N1CCC2(CC1)OCCO2	?	?	-38%	3.5µM*	?	1%
